Rows were chosen to be rich in hits. Some 5.4% of all compounds tested hit in one or more screens of this group.
Exocytosis inh = lytic granule exocytosis inhibition | TALL-104 LAMP-1 surface exposure, flow cytometry; cells stimulated with thapsigargin and PMA | inhibition, % at 10 µM | 0.66% of 360,000 active | AID 651702;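 active = inhibition above about 55%, limit read from the data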
MIN6 prolif = inducers of beta-cell replication in MIN6 cells. proliferation, % at 10 µM. 0.29% of 330,000 active. MIN6 cells proliferation, ATPlite luminescence, 48 h; cells starved in 0.2% serum; 100% = growth in 10% serum;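 active = compounds whose signal lies at least 3.5 SD above the mean of all wells on their plate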
SMARCA2 activ = activators of SMARCA2 function; MG213 cells, MMTV-luciferase reporter, dexamethasone, overnight; activation, % at 9.1 µM; 1% of 370,000 active; AID 652017; in the data active = activation above about 7.8%
GASC-1 inh = blocks human GASC-1 demethylase activity; Q9H3R0; GST-JMJD2C(1-420) H3K9me3 demethylation, DELFIA europium; inhibition, % at 2.35 µM; 0.069% of 330,000 active; AID 2099;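 active = more than half of a compound's replicate wells show inhibition beyond 50%, single wells judged on their own value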;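 also: signal counts dimethyl H3K9 product captured on neutravidin plate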
Target sequence (Q9H3R0 1-420 limits assumed): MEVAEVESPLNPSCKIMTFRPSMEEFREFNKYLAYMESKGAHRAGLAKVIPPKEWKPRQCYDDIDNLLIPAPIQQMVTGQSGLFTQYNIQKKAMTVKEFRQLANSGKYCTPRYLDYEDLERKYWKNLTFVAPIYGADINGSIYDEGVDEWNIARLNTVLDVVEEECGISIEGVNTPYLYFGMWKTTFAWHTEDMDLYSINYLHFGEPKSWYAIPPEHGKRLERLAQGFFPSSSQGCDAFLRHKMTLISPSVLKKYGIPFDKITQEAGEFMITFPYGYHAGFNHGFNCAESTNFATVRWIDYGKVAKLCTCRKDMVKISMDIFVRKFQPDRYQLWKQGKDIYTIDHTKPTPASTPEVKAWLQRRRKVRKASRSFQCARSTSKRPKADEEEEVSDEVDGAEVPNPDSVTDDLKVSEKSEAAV
ALR H2O2 inh = inhibitors of human sulfhydryl oxidase ALR. 3.8% of 290,000 active. inhibition, % (concentration not given with the values). purified ALR, DTT oxidation, H2O2 HRP-luminol luminescence;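 active = mean replicate inhibition above about 79%, with every replicate also reaching it, limit read from the data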
Target sequence (P55789 whole entry, looked up): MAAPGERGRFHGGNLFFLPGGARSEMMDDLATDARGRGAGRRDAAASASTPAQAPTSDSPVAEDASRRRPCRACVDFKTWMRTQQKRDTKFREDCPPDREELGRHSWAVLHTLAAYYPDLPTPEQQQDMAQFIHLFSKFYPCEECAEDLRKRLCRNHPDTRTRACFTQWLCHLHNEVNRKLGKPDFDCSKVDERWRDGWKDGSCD
PfM18AAP inh = blocks P. falciparum M18 aspartyl aminopeptidase; recombinant PfM18AAP, H-Glu-NHMec fluorogenic cleavage; inhibition, % at 7.35 µM; 1.2% of 290,000 active; AID 1822;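 active = inhibition above the campaign mean inhibition over all tested compounds plus 3 SD, cut at about 28% in these data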
Exocytosis CP01 = blocks lytic granule exocytosis. shares compounds with Exocytosis inh. TALL-104 cells, LAMP-1 externalization, flow cytometry; stimulated with PMA plus thapsigargin. inhibition, % at 10 µM. 11% of 1,500 active; in the data active = inhibition above about 60%
Hits are given with their value; n = inactive; x = no result shown.

SMILES	Exocytosis inh	MIN6 prolif	SMARCA2 activ	GASC-1 inh	ALR H2O2 inh	PfM18AAP inh	Exocytosis CP01
CC(C)Oc1ccc(CSc2ncn[nH]2)cc1	n	n	n	n	n	n	x
O=Cc1ccccc1-n1cccn1	n	n	n	n	x	n	x
CC(C)N(C[C@@H]1CSCCS(=O)(=O)N1)C1CCCCC1	x	x	n	x	x	x	x
COc1ccc(OC(=O)c2ccc(Cl)cc2)c(C(C)=O)c1	n	n	n	n	n	n	x
CCOC(=O)N1CCN(C(=O)c2ccccc2N(Cc2ccccc2)S(=O)(=O)c2ccccc2)CC1	79.3	n	n	n	n	n	n
CCn1c(SCC(=O)N/N=C/c2cccc(Oc3ccccc3)c2)nnc1-c1ccccc1	x	x	n	x	x	x	x
Cc1ccc(C)c(CN2C(=O)CSc3ccc(C(=O)NCC(C)CN4CCC(C)CC4)cc32)c1 (stereo unspecified)	76.9	n	n	n	n	n	n
Clc1nc(CN2CCCCC2)nc2sc3c(c12)CCCC3	97.6	n	n	n	n	n	n
NC(=O)C1CCN(c2nc(-c3ccc(F)cc3)cs2)CC1	n	n	n	n	n	x	x
O=C(c1ccc(F)cc1)n1ccc2ccc(-c3ccc4ccn(Cc5ccccc5)c4c3)cc21	x	x	n	x	x	x	x
O=C(CS(=O)(=O)c1ccccc1)Nc1ccc(S(=O)(=O)Nc2ncccn2)cc1	n	n	n	n	n	n	x
Cn1c(=O)c(N)c2c3c(c(Br)ccc31)C(=O)c1ccccc1-2	85.9	n	n	n	n	n	68.4
CC(NC(=O)CSc1nc2c(c(C(F)(F)F)n1)CCc1ccccc1-2)c1ccccc1 (stereo unspecified)	59	n	n	n	n	n	n
COc1ccc(Oc2c(Cl)cnn(CC(=O)C(c3ccccc3)c3ccccc3)c2=O)cc1	x	x	n	x	x	x	x
CNC[C@H]1Oc2c(NS(=O)(=O)c3cccs3)cccc2C(=O)N([C@H](C)CO)C[C@@H]1C	77.2	n	n	n	n	x	n
CCOC1=C/C(=C/c2c(N)n3nc(-c4ccccc4)sc3nc2=O)C=CC1=O	n	n	n	n	x	n	x
CCC/C=N/NC(=O)c1ccc(F)cc1	n	n	n	n	n	n	x
CC1=C(C(=O)N2CCCCCC2)CC(CC(=O)NCCCCc2ccccc2)C(=O)N1CCC1=CCCCC1 (stereo unspecified)	85.6	x	n	x	x	x	n
NC(=NCCc1c[nH]c2ccccc12)NC(=O)OCc1ccccc1	x	x	n	x	x	x	x
COCc1cc(N2CCNC[C@@H]2C)ccc1N1CCS(=O)(=O)CC1	x	x	n	x	x	x	x
CCOC(=O)C1(CCOc2ccccc2)CCN(Cc2cccc(OC)c2)CC1	85.5	x	n	n	x	n	n
COc1cc2c(cc1OC)[C@H](C)N(C(=O)CSc1nc(O)c(C(C)C)c(=O)[nH]1)CC2	n	n	n	n	x	n	x
O=C(c1ccccc1)c1ccc2c(c1)OCCOCCOCCOCCO2	71.6	n	n	n	n	n	n
O=C(OCc1cn(Cc2ccc(F)cc2)nn1)N1CCCC1	x	x	n	x	x	x	x
CN(CC1CCN(CCc2cccc(C(F)(F)F)c2)CC1)C(=O)c1ccccc1	56	n	n	n	n	n	n
SMILES	Exocytosis inh	MIN6 prolif	SMARCA2 activ	GASC-1 inh	ALR H2O2 inh	PfM18AAP inh	Exocytosis CP01
O=C(CCN1CCCCC1)c1ccc2c(c1)OCO2	79.9	n	n	n	n	n	n
CSc1cccc(NC(=O)c2cccc3cccnc23)c1	82	n	n	n	n	n	n
C[C@H](CO)N1C[C@H](C)[C@@H](CN(C)S(=O)(=O)c2ccc(F)cc2)Oc2c(NC(=O)c3ccncc3)cccc2C1=O	92.2	x	n	x	x	x	n
CCOC(=O)[C@]12CCCC3=C1N(CCC3)C(=O)[C@@H](CC(=O)NCc1cccc(C(F)(F)F)c1)C2	x	x	n	x	x	x	x
Cc1cc(NCc2ccccn2)n2ncc(-c3ccc(Cl)cc3)c2n1	82.0	n	n	n	n	n	n
Cc1ccc(Cn2cc(COC(=O)N3CCOCC3)nn2)cc1	x	x	n	x	x	x	x
CN(c1ccc(OCc2ccc([N+](=O)[O-])cc2)cc1)S(=O)(=O)c1ccccc1	61.4	n	n	n	x	n	n
CCOC(=O)c1sc2nc(CC(C)C)c3c(c2c1N)CCC3	n	n	n	n	n	n	x
CCOC(=O)C1(CCOc2ccccc2)CCN(Cc2cc(OC)ccc2OC)CC1	83.7	n	n	n	x	n	n
O=C(CCN1CCOCC1)c1ccc2c(c1)OCCO2	84.8	n	n	n	n	n	n
CCCCCC/C=C/c1ccc([C@H]2[C@H]3C=CC[C@@H](C)[C@@H]3C(=O)N2Cc2ccccc2)c(F)c1	n	n	n	n	x	x	x
CCc1ccc(NC(=O)NCC2CCN(Cc3cccc(Cl)c3)CC2)cc1	60.9	n	n	n	n	n	n
CCN1CCN(c2ccc(NC(=O)CCc3c(C)nc4c(-c5ccccc5)c(C)nn4c3C)cc2)CC1	56.1	n	n	n	n	n	n
O=C(Nc1ccccc1C(=O)O)c1cccc(NS(=O)(=O)c2ccc(Br)cc2)c1	n	x	n	n	n	n	x
Cc1cccc(COCC(CC(C)C)N2CCN(C(=O)c3ccc(C(C)(C)C)cc3)CCC2=O)c1 (stereo unspecified)	66.1	n	n	n	x	n	n
COc1ccc(CC(=O)Nc2cccc(C(C)=O)c2)cc1S(=O)(=O)N1CCOCC1	100	n	n	n	x	x	n
CCc1nccn1C(=O)c1cnn2c(C(F)F)cc(-c3ccc(C)cc3)nc12	89	n	n	n	x	n	n
Cc1cccc(NC(=O)Nc2ccccn2)c1C	n	n	n	n	x	n	x
c1ccc(COc2cccc(-c3cc4nc(NCc5cccs5)ccn4n3)c2)cc1	n	x	n	x	x	x	x
CCC1C(=O)C(CC)C(c2ccccc2)NC1c1ccccc1 (stereo unspecified)	61	n	n	n	n	n	n
N=c1n(CCN2CCCCC2)c2ccccc2n1CC(=O)c1ccc(Cl)c(Cl)c1	83	n	n	n	n	n	n
COC(=O)C(NC(=O)CNS(=O)(=O)c1ccc(Br)cc1)c1ccccc1 (stereo unspecified)	62	n	n	n	n	n	n
CCSc1nnc(NC(=O)c2cccc3ccccc23)s1	n	n	n	n	n	n	x
C/C(=N/NC(=O)c1ccc(Br)s1)c1cccnc1	n	n	n	n	n	n	x
S=c1nccc(-c2ccc3c(c2)CCO3)[nH]1	59	n	n	n	98	n	n
CC(=O)OC12CCCN(C1)/C(=C/c1ccccc1)C2 (stereo unspecified)	x	x	n	x	x	x	x
CCn1nc(C)cc1C(=O)NC1CCCc2c1cnn2-c1ccc(C)c(C)c1 (stereo unspecified)	60	n	n	n	n	n	n
